The results in this text go back to PubChem BioAssay (NCI).

Some test systems named below: SR leukemia; RPMI-8226 leukemia; OVCAR-8 ovarian; OVCAR-5 ovarian; OVCAR-4 ovarian; SK-OV-3 ovarian; IGROV1 ovarian; OVCAR-3 ovarian; HS 578T breast; NCI/ADR-RES ovarian; T-47D breast; BT-549 breast; MDA-MB-435 melanoma; SW-620 colon; MCF7 breast; HCT-116 colon; HCC-2998 colon; KM12 colon.
Assay in all cases: NCI-60 one-dose screen, 48 h (100 = growth as untreated, 0 = no growth, -100 = all killed)
Conditions in all cases: 10 µM unless noted

Where “and” joins values, the source holds several entries; their conditions need not be identical. Equal values may be shown once. This is part of a sample that, as a whole, favours compounds with a hit. Of some 83,000 tested, about 20% had one in any assay.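 In brief: 96-well plates, 48 h treatment, single concentration, percent growth endpoint.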 Calls of active or inactive are those of the source. The calls were made as follows: active = growth percent below 10; inactive = the rest.

`COc1ccc(S(=O)(=O)c2ccc(F)cc2)cc1`: the growth in the assay with SR leukemia was 87.4% (inactive); in the assay on RPMI-8226 leukemia, 80.7% (inactive); in the assay with OVCAR-8 ovarian it was 97.3% (inactive); in the assay with OVCAR-5 ovarian, 99.9% (inactive); in the assay on OVCAR-4 ovarian, 100% (inactive); in the assay with SK-OV-3 ovarian, 108% (inactive). In addition, the growth was 120% (inactive) in the assay on IGROV1 ovarian; 107% (inactive) with OVCAR-3 ovarian; 93.9% (inactive) with HS 578T breast; 95.3% (inactive) in the assay on NCI/ADR-RES ovarian; 99% (inactive) with T-47D breast; 99% (inactive) in the assay on BT-549 breast. Further, the growth in the assay on MDA-MB-435 melanoma is 122% (inactive); in the assay on SW-620 colon it was 103% (inactive); in the assay with MCF7 breast, 101% (inactive); with HCT-116 colon, 102% (inactive); with HCC-2998 colon, 111% (inactive); with KM12 colon, 106% (inactive).

Consider `O=[N+]([O-])c1ccc(N2CCN=N2)cc1`, for which the growth in the assay with SR leukemia is 78.6% (inactive); with RPMI-8226 leukemia, 92.7% (inactive); in the assay on OVCAR-8 ovarian, 88% (inactive); with OVCAR-5 ovarian, 87.7% (inactive); with OVCAR-4 ovarian it was 95.9% (inactive); with SK-OV-3 ovarian it was 89.6% (inactive). The growth was 96.1% (inactive) in the assay with IGROV1 ovarian; 99.8% (inactive) in the assay on OVCAR-3 ovarian; 101% (inactive) with HS 578T breast; 100% (inactive) with NCI/ADR-RES ovarian; 67.3% (inactive) in the assay with T-47D breast; 85.3% (inactive) with BT-549 breast. In addition, the growth in the assay with MDA-MB-435 melanoma was 77.5% (inactive); in the assay on SW-620 colon it was 81.8% (inactive); in the assay on MCF7 breast, 87.5% (inactive); in the assay with HCT-116 colon it was 81.7% (inactive); in the assay on HCC-2998 colon, 107% (inactive); in the assay on KM12 colon, 77.3% (inactive).

On to `O=C(O)c1cc(=O)[nH]c(=O)[nH]1`, for which the growth with SR leukemia was 104% (inactive); with RPMI-8226 leukemia it was 98.2% (inactive) and 71.6% (inactive); in the assay with OVCAR-8 ovarian, 102% (inactive) and 76.4% (inactive); in the assay with OVCAR-5 ovarian, 101% (inactive) and -23.6% (active); with OVCAR-4 ovarian, 107% (inactive) and 101% (inactive); in the assay with SK-OV-3 ovarian, 104% (inactive) and 112% (inactive). Besides, the growth is 103% (inactive) in the assay with IGROV1 ovarian; 114% (inactive) and 112% (inactive) with OVCAR-3 ovarian; 107% (inactive) and 94.8% (inactive) with HS 578T breast; 107% (inactive) and -33.1% (active) in the assay on NCI/ADR-RES ovarian; 101% (inactive) and 105% (inactive) in the assay on T-47D breast; 97.2% (inactive) in the assay with BT-549 breast. Moreover, the growth in the assay on MDA-MB-435 melanoma is 96.7% (inactive) and 113% (inactive); with SW-620 colon, 111% (inactive) and 103% (inactive); with MCF7 breast, 98.7% (inactive); with HCT-116 colon it was 107% (inactive); with HCC-2998 colon it was 99.3% (inactive); in the assay with KM12 colon, 106% (inactive) and 99.6% (inactive).

For the molecule `COc1ccc([N+](=O)[O-])cc1OC`, the growth was 89.4% (inactive) and 108% (inactive) in the assay with SR leukemia; 106% (inactive) in the assay on RPMI-8226 leukemia; 89.6% (inactive) and 94.5% (inactive) with OVCAR-8 ovarian; 101% (inactive) and 98.3% (inactive) in the assay on OVCAR-5 ovarian; 104% (inactive) with OVCAR-4 ovarian; 114% (inactive) and 119% (inactive) in the assay on SK-OV-3 ovarian. The growth in the assay with IGROV1 ovarian is 111% (inactive) and 109% (inactive); in the assay with OVCAR-3 ovarian, 113% (inactive) and 114% (inactive); with HS 578T breast, 112% (inactive) and 132% (inactive); with NCI/ADR-RES ovarian, 102% (inactive) and 104% (inactive); in the assay on T-47D breast, 103% (inactive) and 102% (inactive); with BT-549 breast, 110% (inactive). Further, the growth with MDA-MB-435 melanoma was 109% (inactive) and 107% (inactive); with SW-620 colon it was 91.8% (inactive) and 110% (inactive); in the assay with MCF7 breast it was 87.5% (inactive) and 96.7% (inactive); in the assay on HCT-116 colon, 96.5% (inactive) and 102% (inactive); in the assay on HCC-2998 colon it was 105% (inactive); in the assay with KM12 colon, 109% (inactive) and 120% (inactive).

On to `CC1(C)OC(=O)C(=Cc2ccc(C#N)cc2)C(=O)O1`, for which the growth in the assay with SR leukemia was 93.5% (inactive) and 89% (inactive); in the assay with RPMI-8226 leukemia, 101% (inactive) and 103% (inactive); in the assay on OVCAR-8 ovarian, 94.5% (inactive) and 97.8% (inactive); with OVCAR-5 ovarian, 107% (inactive) and 113% (inactive); with OVCAR-4 ovarian, 115% (inactive) and 98.3% (inactive); in the assay with SK-OV-3 ovarian it was 104% (inactive) and 106% (inactive). Further, the growth in the assay with IGROV1 ovarian was 107% (inactive) and 105% (inactive); in the assay with OVCAR-3 ovarian it was 111% (inactive) and 105% (inactive); in the assay on HS 578T breast, 99.3% (inactive) and 104% (inactive); with NCI/ADR-RES ovarian, 106% (inactive) and 110% (inactive); in the assay with T-47D breast, 86.4% (inactive) and 102% (inactive); in the assay with BT-549 breast it was 109% (inactive) and 103% (inactive). Besides, the growth in the assay on MDA-MB-435 melanoma is 108% (inactive) and 105% (inactive); in the assay with SW-620 colon, 100% (inactive) and 104% (inactive); in the assay on MCF7 breast, 104% (inactive) and 95.6% (inactive); in the assay with HCT-116 colon it was 96.5% (inactive) and 108% (inactive); in the assay on HCC-2998 colon, 112% (inactive) and 105% (inactive); in the assay with KM12 colon, 105% (inactive) and 115% (inactive).

Turning to `CCOC(=O)c1csc(N)n1`, the growth with SR leukemia is 102% (inactive); with RPMI-8226 leukemia, 83.7% (inactive) and 97.4% (inactive); in the assay on OVCAR-8 ovarian, 97.4% (inactive); in the assay with OVCAR-5 ovarian it was 106% (inactive) and 104% (inactive); in the assay with OVCAR-4 ovarian it was 104% (inactive) and 94.9% (inactive); with SK-OV-3 ovarian, 101% (inactive) and 98% (inactive). The growth in the assay with IGROV1 ovarian was 56.3% (inactive) and 109% (inactive); with OVCAR-3 ovarian it was 108% (inactive) and 107% (inactive); in the assay on HS 578T breast it was 95.1% (inactive) and 101% (inactive); in the assay on NCI/ADR-RES ovarian, 111% (inactive) and 104% (inactive); with T-47D breast, 104% (inactive) and 98.5% (inactive); in the assay on BT-549 breast, 102% (inactive) and 105% (inactive). For the same molecule, the growth in the assay with MDA-MB-435 melanoma was 99% (inactive) and 102% (inactive); with SW-620 colon, 104% (inactive) and 103% (inactive); in the assay on MCF7 breast it was 91.8% (inactive) and 90.8% (inactive); with HCT-116 colon, 107% (inactive) and 99.4% (inactive); in the assay with HCC-2998 colon it was 115% (inactive) and 101% (inactive); with KM12 colon it was 110% (inactive) and 108% (inactive).
